Bioassay records from PubChem.
This is a sample that favours compounds with a hit; in the whole collection about 4.6% have one here.
D1 ag: activates the human D1 dopamine receptor. P21728. HEK293 T-REx D1 cells, calcium flux, agonist mode. activation, % at 2 µM. 1% of 360,000 active. AID 504660; also: 0% is about no effect
Target sequence (P21728 whole entry, looked up): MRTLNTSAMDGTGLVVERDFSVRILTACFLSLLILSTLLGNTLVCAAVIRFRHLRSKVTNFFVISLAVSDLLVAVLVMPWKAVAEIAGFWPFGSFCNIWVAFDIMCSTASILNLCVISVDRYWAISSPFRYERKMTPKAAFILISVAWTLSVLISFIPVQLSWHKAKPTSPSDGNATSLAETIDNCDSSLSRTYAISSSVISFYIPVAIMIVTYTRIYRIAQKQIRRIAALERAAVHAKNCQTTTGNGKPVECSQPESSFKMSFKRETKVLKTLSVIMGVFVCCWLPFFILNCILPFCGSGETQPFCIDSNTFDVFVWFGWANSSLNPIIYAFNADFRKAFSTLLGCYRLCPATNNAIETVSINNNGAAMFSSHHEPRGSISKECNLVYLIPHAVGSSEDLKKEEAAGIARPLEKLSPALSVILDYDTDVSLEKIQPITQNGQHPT
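Inducible HEK293 T-REx D1 cells, force-coupled to calcium signalling, were plated at 4000 cells/well with tetracycline and held overnight at 30 C. After no-wash calcium dye loading, compound-evoked calcium rise over 180 s flagged agonists.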
TRHR ag: agonists of human TRH receptor; P34981; TRHR cells, calcium flux fluo-8, FDSS agonist mode; activation, % at 2 µM; 0.18% of 360,000 active; AID 493084; also: 0% is about no effect
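In this calcium-flux screen, cells bearing human TRHR are dye-loaded with fluo-8, baselined for 10 cycles, then exposed to library compounds; positive kinetic calcium responses during the agonist phase mark hits, with TRH as control.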
D1 PAM: potentiators of human D1 dopamine receptor; HEK293 TREx D1 cells, calcium flux, dopamine EC20 potentiation; P21728; potentiation, % at 10 µM; 0.036% of 360,000 active; in the data active = potentiation above about 30%; also: 0% is about no effect
TRHR PAM: allosteric enhancers of human TRH receptor. enhancement, % at 2 µM. TRHR cells, fluo-8 calcium fluorescence, EC20 TRH enhancement. P34981. AID 493056. 0.66% of 360,000 active; in the data active = enhancement above about 30%; also: 0% is about no effect
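Enhancer read-out: after compound pinning and an initial kinetic agonist-mode read, an EC20 of TRH (10 nM final) was injected and fluo-8 calcium signal (Ex 480/Em 530) followed at 1 s/cycle for 100 cycles in TRHR-expressing cells.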
D1 antagonist: blocks dopamine activation of the human D1 receptor | HEK293 TREx D1 cells, calcium flux, dopamine EC80; active compounds read low | activity change, negative = inhibition, % at 10 µM | 3.2% of 360,000 active | AID 504652; in the data active = activity change below about -30%; also: % is scaled to controls: 0 for no effect and ±100 for the full control effect
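Tetracycline-induced HEK293 T-REx cells with force-coupled D1 receptor were loaded with a no-wash calcium dye. Compound was added after a 10 s baseline and read kinetically for 180 s; EC80 dopamine was then added and calcium flux followed another 180 s.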
Numbers without * were called inactive; · = not tested or not shown. Rule as the data show it, unless noted: active = activation above about 30%; inactive = the rest.

SMILES	D1 ag	TRHR ag	D1 PAM	TRHR PAM	D1 antagonist
COc1ccccc1Cn1c(=S)[nH]c2cc(C(=O)NCc3cccnc3)ccc2c1=O	5	0	-3	-5	-31*
Cc1ccc(NS(=O)(=O)c2cc(C(=O)N3CCN(CCO)CC3)ccc2C)cc1	-1	0	8	10	-24
O=C(CSc1n[nH]c(-c2cccs2)n1)N1CCN(S(=O)(=O)c2ccccc2)CC1	7	0	-11	-4	-59*
COC(=O)c1ccc(N2CCc3ccccc32)c([N+](=O)[O-])c1	0	0	3	-3	-14
COC(=O)C(C(=O)OC)c1ncc(C(F)(F)F)cc1Cl	-1	0	0	-3	5
CCc1ccc(NC(=O)CCn2c(-c3ccc(OC)cc3)cc(C(C)=O)c2C)cc1	1	0	-4	1	2
CCOc1ccc(NC(=O)CC2C(=O)N(c3ccc(OC)cc3)C(=O)N2CCC2=CCCCC2)cc1 (stereo unspecified)	1	0	-2	-1	-22
COc1cccc(CNC(=O)CN2C(=O)CSc3c2c(C)nn3-c2ccccc2)c1	1	-1	-1	3	2
O=C(Nc1cccc([N+](=O)[O-])c1)Nc1ccc2c(c1)OCCO2	18	1	-7	16	-40*
CN1CCN(C2=Cc3ccccc3Sc3cc(F)c(F)cc32)CC1	56*	0	-4	5	-83*
Cc1ccc(S(=O)(=O)N2CCCCC2)cc1NC(=O)Cn1ccsc1=N	3	0	-8	-7	-39*
Cc1nn(-c2ccc(F)cc2F)c2c1-c1nc(N3CCCC3)ncc1CC2	0	0	-18	0	-42*
Cc1ccc(Cn2ccsc2=NC(=O)COC(=O)c2ccc(O)cc2O)cc1	11	0	2	5	-23
CCC(C)c1ccc(NC(=O)N2CCN(C(=O)C3CCCO3)CC2)cc1 (stereo unspecified)	2	0	-4	-9	-3
Cc1ccc(Cl)cc1N1CCN(C(=O)c2ccc(C)c(-n3c(C)nc4cccnc43)c2)CC1	69*	-1	3	0	-32*
C[C@H](C(=O)O)c1cccc(C(=O)c2ccccc2)c1	-1	0	-3	9	-54*
O=C(Nc1cccc(C(=O)O)c1)/C(=C\c1ccc2c(c1)OCO2)NC(=O)c1ccco1	0	1	-3	33*	-7
O=C(Cc1ccccc1)Nc1ccc(Br)c(Cl)c1	22	-1	-11	3	-55*
CC(C)c1ccc(S(=O)(=O)N2CCN(CC(=O)Nc3ccc4c(c3)OCO4)CC2)cc1	6	2	-6	-3	-30*
COc1ccccc1CNc1ncnc2sccc12	31*	-1	-8	10	-31*
O=C(CCc1ccccc1)Nc1cccc([N+](=O)[O-])c1	10	-1	0	-2	-13
Nc1nc(-c2ccccn2)nc(N)c1Cc1ccccc1F	2	0	9	3	26
CC(=O)N1CCCC1c1nc2ccccc2n1Cc1ccccc1F (stereo unspecified)	2	0	-3	-1	-21
COc1cc(CNS(=O)(=O)CCl)cc(OC)c1OC	-1	0	-6	2	-16
CC1CC(C)CN(CCCNC(=O)c2nn(C)c3c2CS(=O)(=O)c2ccccc2-3)C1 (stereo unspecified)	-1	0	0	4	-42*
SMILES	D1 ag	TRHR ag	D1 PAM	TRHR PAM	D1 antagonist
Cc1cccc(/N=C/c2sc3ccccc3c2O)n1	52*	10	-6	14	3
Cn1nnnc1SCCCNCc1cccc(OCc2ccccc2Cl)c1	108*	1	1	3	-19
CCCC(=O)NNC(=O)c1c(O)c2ccccc2[nH]c1=O	2	-1	-5	0	-9
O=C(Nc1nc(Nc2cc(F)cc(F)c2)nc(NC2CCCC2)n1)OCc1ccccc1	7	1	-4	-3	10
CCn1nnc2cc(C(=O)Nc3ccc(C)c(Cl)c3)ccc21	2	0	0	1	2
c1nc2n(n1)C1=C(CCCC1)C1(CCCCC1)N2	0	0	-1	-2	11
